# In the supplement of paper PMC11624193, “Coupling cellular drug-target engagement to downstream pharmacology with CeTEAM” (Nature Communications, 2024):
# ± gives the standard deviation of the averaged measurements.
# Biological target: PARP1 L713F-nLuc biosensor (HCT116) (UniProt P09874)
# Assay: PARP1 L713F-nLuc/akaLuc ratio relative to DMSO control (biosensor stabilization) (fold change); higher = more PARP1 biosensor stabilization (target engagement / stabilizer), active = hit call of the paper
# Details: stock concentration (mM; final µM = stock mM x 1): 10; 24 h;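 active = log2 fold change beyond 2 SD from the library mean after excluding viability outliers; inactive = within 2 SD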
# Chain of PARP1 L713F-nLuc biosensor (HCT116) (P09874 whole entry L713F, looked up): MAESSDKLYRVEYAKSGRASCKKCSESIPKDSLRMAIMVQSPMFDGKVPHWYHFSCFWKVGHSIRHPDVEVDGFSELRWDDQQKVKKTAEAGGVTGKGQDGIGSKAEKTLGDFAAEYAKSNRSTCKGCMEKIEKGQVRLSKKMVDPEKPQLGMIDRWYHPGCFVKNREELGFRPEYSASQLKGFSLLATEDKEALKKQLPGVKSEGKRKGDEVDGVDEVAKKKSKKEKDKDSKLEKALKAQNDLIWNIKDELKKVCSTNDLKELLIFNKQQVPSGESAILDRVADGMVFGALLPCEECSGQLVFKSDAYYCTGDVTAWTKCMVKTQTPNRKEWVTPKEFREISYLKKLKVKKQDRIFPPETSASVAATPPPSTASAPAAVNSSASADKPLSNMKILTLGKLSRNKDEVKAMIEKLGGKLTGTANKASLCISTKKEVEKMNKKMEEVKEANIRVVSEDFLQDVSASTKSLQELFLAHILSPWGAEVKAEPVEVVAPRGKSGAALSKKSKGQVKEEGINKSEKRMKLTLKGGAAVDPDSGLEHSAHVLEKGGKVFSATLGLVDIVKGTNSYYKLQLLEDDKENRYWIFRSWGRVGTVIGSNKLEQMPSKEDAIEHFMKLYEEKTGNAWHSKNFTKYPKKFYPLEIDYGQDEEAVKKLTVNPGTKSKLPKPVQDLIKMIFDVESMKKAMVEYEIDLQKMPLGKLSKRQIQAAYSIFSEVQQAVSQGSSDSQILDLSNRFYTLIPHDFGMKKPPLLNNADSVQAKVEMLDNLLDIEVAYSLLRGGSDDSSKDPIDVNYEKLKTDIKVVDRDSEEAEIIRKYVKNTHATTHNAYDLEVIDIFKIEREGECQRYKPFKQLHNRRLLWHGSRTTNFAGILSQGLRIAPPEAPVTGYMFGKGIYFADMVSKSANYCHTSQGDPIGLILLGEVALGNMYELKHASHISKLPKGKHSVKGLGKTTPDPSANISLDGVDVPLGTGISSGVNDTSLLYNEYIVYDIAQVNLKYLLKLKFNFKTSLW
row,SMILES,PARP1 L713F-nLuc/akaLuc ratio
1,COc1cc(Nc2ncc3c(n2)-c2ccc(Cl)cc2C(c2c(F)cccc2OC)=NC3)ccc1C(=O)O [Alisertib],0.939 (inactive)
2,O=C(CCCCCCC(=O)NO)NO [Suberoyl bis-hydroxamic acid],0.788 (inactive)
3,C[C@@H](COCCC(=O)N1CCN(c2ncc(C(F)(F)F)cn2)CC1)Nc1cn[nH]c(=O)c1C(F)(F)F,2.09 (inactive)
4,O=C(NNS(=O)(=O)c1ccccc1)c1cc(-c2ccnnc2)ccc1F,1.16 (inactive)
5,O=C(Nc1c[nH]nc1-c1nc2ccc(CN3CCOCC3)cc2[nH]1)NC1CC1,2.07 ± 0.91
6,"CCOC(=O)c1c[nH]c2c(ccc3cccnc32)c1=O [1,4-DPCA ethyl ester]",1.19 (inactive)
7,O=C(O)CC[C@H](O)C(=O)O [L-2-Hydroxyglutaric acid (disodium)],1.2 (inactive)
8,"C=CC(=O)Nc1cccc(Nc2nc(Nc3ccc(N4CCN(C(C)=O)CC4)cc3OC)ncc2C(F)(F)F)c1 [Rociletinib (CO-1686, AVL-301)]",0.886 (inactive)
9,Cc1nc(-c2cccnc2)sc1C(=O)Nc1ccccc1-c1cn2c(CN3CCOCC3)csc2n1,0.883 (inactive)
10,COc1cccc(OC)c1C(=O)OCc1cc(O)ccc1O[C@@H]1O[C@H](CO)[C@@H](O)[C@H](O)[C@H]1O [Curculigoside],0.993 (inactive)
11,CCc1cccc(CC)c1NC(=O)N1Cc2[nH]nc(NC(=O)c3ccc(N4CCN(C)CC4)cc3)c2C1,0.92 (inactive)
12,CCS(=O)(=O)N1CC(CC#N)(n2cc(-c3ncnc4[nH]ccc34)cn2)C1 [Baricitinib],0.881 (inactive)
13,O=C(O)Cn1nnc(-c2ccc(CN(CCCCOc3ccc(CN4CCCC4)cc3)CCc3ccccc3)cc2)n1,1.04 (inactive)
14,O=C(Nc1cc(Cl)cc2c1[nH]c1cnccc12)c1cccnc1,0.723 (inactive)
15,CCS(=O)(=O)N1CCC([C@@H](C)n2c(C)c(C(=O)NCc3c(OC)cc(C)[nH]c3=O)c3ccccc32)CC1,1.51 (inactive)
